Screens as filed in PubChem.
DT40 TDP1 CPT = qHTS for Inhibitors of human tyrosyl-DNA phosphodiesterase 1 (TDP1): qHTS in cells in presence of CPT | 420,000 tested, 12% active | Potency, µM (highest dose often 46.2 µM), usual class: inhibitors | chicken DT40 Tdp1-/-;hTDP1 cells + 20 nM CPT, ATP luminescence, 48 h; also: nearly all actives have a fitted effect of over 55% in size
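Cell growth measured by CellTiter-Glo luminescence after a minimum 48 h, 37 C compound exposure with 20 nM CPT in Tdp1-knockout DT40 cells stably expressing hTDP1, seeded 400/well; qHTS titration format.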
IL-1B inflam inh = qHTS for Inhibitors of Inflammasome Signaling: IL-1-beta AlphaLISA Primary Screen. THP-1 LPS/ATP IL-1B secretion, AlphaLISA, 16 h; hits give low values. activity change, % at 57.5 µM. 360,000 tested, 4.7% active; in the data active = activity change below about -50%; inconclusive = mostly about -30% to -49%
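Secreted IL-1B measured by AlphaLISA bead assay after 16 h compound exposure of THP-1 cells; compounds (final up to 57.5 uM) added 1 h before LPS (250 ng/mL) and ATP (1.25 mM) stimulation; lower signal means less secretion.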
HT1080 IDH1KD tx = qHTS for induction of synthetic lethality in tumor cells producing 2HG: qHTS for the HT-1080-IDH1KD cell line; HT-1080 IDH1 knockdown viability, ATP luminescence, 48 h; Potency, µM (series often up to 46.1 µM), most hits filed as cytotoxic; 360,000 tested, 2% active; AID 686971, 2013
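Using the IDH1-knockdown HT-1080 line run in the same batch and compound series as the NT line, viability after 48 h at 37 °C was determined by CellTiter-Glo luminescence and expressed as % activity.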
uPA surface inh = qHTS for Inhibitors of Cell Surface uPA Generation; cell surface uPA generation assay, qHTS; 330,000 tested, 0.31% active; Potency, µM (top dose mostly 38.3 µM), usual class: inhibitors; active = well fitted inhibition curve with a large enough effect; inconclusive = small, poorly fitted or top-dose-only effect; inactive = no such curve, though single readings can be large or run the other way; tested in mouse RAW 264.7 cells; also: nearly all actives have a fitted effect of over 55% in size
DT40 TDP1 no CPT = qHTS for Inhibitors of human tyrosyl-DNA phosphodiesterase 1 (TDP1): qHTS in cells in absence of CPT; Potency, µM (top dose mostly 46.2 µM), hits mostly inhibitors; DT40 Tdp1-/- hTDP1 cells, no CPT, ATP luminescence, 48 h; AID 686978, 2013; 420,000 tested, 15% active; also: nearly all actives have a fitted effect of over 55% in size
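Stably hTDP1-transfected Tdp1-null chicken DT40 cells were treated with library compounds minus camptothecin and grown for at least 48 hr at 37 °C, after which cellular ATP was quantified by luminescence.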
HT1080NT lethal = qHTS for induction of synthetic lethality in tumor cells producing 2HG: qHTS for the HT-1080-NT fibrosarcoma cell line | HT-1080-NT fibrosarcoma viability, CellTiter-Glo ATP luminescence, 48 h | Potency, µM (highest dose often 46.1 µM), most hits filed as cytotoxic | 360,000 tested, 1.6% active | AID 686970, 2013;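 also: NT is the 2HG producing partner of a matched IDH1 knockdown line; nearly all actives have a fitted effect of over 55% in size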
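Fibrosarcoma NT cells, 750 per well in 5% FBS RPMI, were exposed to compound for 48 hours. Viability: CellTiter-Glo luminescence.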
A number is an active result; n = inactive; u = inconclusive; x = not tested or not shown; [ ] = another dose, or the depositor's remark. An excerpt weighted towards active compounds, which were near 19% of everything screened. Unless noted, calls follow the shape of the dose curve; as a rule, active = well fitted curve in the direction sought with a large enough effect; inconclusive = small, poorly fitted or top-dose-only effect, or another doubt; inactive = no such curve, though single readings can be large; an effect the other way counts as inactive or inconclusive.

SMILES	DT40 TDP1 CPT	IL-1B inflam inh	HT1080 IDH1KD tx	uPA surface inh	DT40 TDP1 no CPT	HT1080NT lethal
Cc1nnc(SCc2nc3ccccc3c(=O)n2-c2ccccc2Cl)n1N	n	n	n	n	n	n
O=C1CC(c2cccnc2)=NN1c1ccccc1	n	n	n	n	n	n
CCOC(=O)C1(CCc2ccccc2)CCN(C(C)CSC)CC1 (stereo not given)	u	n	n	n	u	n
O=C(NCc1ccc(Cl)cc1)C(=O)NCC(c1cccnc1)N1CCN(c2ccccc2)CC1 (stereo not given)	9.2µM	x	x	x	7.3µM	x
O/N=C/c1c[nH]c2ccccc12	n	n	n	n	n	n
O=C1C(Cc2cnc[nH]2)NC(=S)N1c1ccccc1 (stereo not given)	n	n	n	n	n	n
CCC1(CCC(C)C)C(=O)NC(=S)NC1=O	n	n	n	n	n	n
C/C(=N\Nc1ccccc1)c1c(O)n(C)c(=O)n(C)c1=O	n	n	u	n	n	u
COc1cc(C2c3cc(O)c(OC)cc3CC3C(=O)OCC32)ccc1O (stereo not given)	n	n	n	n	n	n
O=C(N/N=C\c1ccc(COc2ccc([N+](=O)[O-])cc2)o1)c1cccc(Cl)c1	n	n	n	n	u	n
CCOc1ccc(NCc2cccn2-c2nnc(N3CCC(C(=O)NCC(C)c4ccccc4)CC3)s2)cc1 (stereo not given)	23.1µM	x	x	x	8.2µM	x
COC(=O)C1=C(c2c(C)noc2C)C[C@@H]2CC[C@H]1N2C(=O)N1CCCC1	n	n	u	n	n	n
CCC(C)Sc1cc(-c2nc3cc(C)ccn3c2NC2CCCCC2)ccc1OC (stereo not given)	21µM	-81	u	u	21µM	21µM
CCOC(=O)c1c(C=O)c2ccccc2n1Cc1ccccc1	n	n	n	n	n	n
O=C1NCN(c2ccccc2)C12CCN(C(c1ccccc1)c1nnnn1Cc1ccccc1)CC2 (stereo not given)	u	n	u	x	u	n
CS(=O)(=O)c1ccc(C(=O)C2C(=O)CCCC2=O)c([N+](=O)[O-])c1	n	x	x	x	u	x
CC(=O)O[C@H]1C(=O)[C@@]2(C)C([C@H](OC(=O)c3ccccc3)[C@]3(O)C[C@H](OC(=O)[C@H](O)[C@@H](NC(=O)Cc4ccccc4)c4ccccc4)C(C)=C1C3(C)C)[C@]1(OC(C)=O)CO[C@@H]1C[C@@H]2O (stereo not given in full)	0.184µM	n	u	u	0.184µM	0.517µM
CCOC(=O)N1CCN(C(C)C(=O)c2c[nH]c3ccccc23)CC1 (stereo not given)	n	n	n	n	n	n
COP(=O)(OC)C(NC(C)=O)C(Cl)(Cl)Cl (stereo not given)	n	n	n	n	u	n
CCCCC[C@@H](/C=C/C=C\C/C=C\C/C=C\CCCC(=O)O)OO	n[0.628 µM]	x	x	x	n[0.628 µM]	x
COc1ccc(-n2c(=O)[nH]c3ccccc3c2=O)cc1	n	n	n	n	n	n
O=[N+]([O-])c1cccc(NP(=O)(N2CC2)N2CC2)c1	2.1µM	n	n	n	6.5µM	n
CCCCn1c(O)c(C(C)=NCCc2c[nH]c3ccccc23)c(=O)[nH]c1=O	u	n	n	n	16µM	n
COc1ccc(OC)c(N2C(=O)NC(=O)/C(=C/c3ccc([N+](=O)[O-])s3)C2=O)c1	16µM	-73	n	n	16µM	n
Cc1ccc2n1Cc1cnnn1-c1ccccc1-2	u	n	n	x	u	n
SMILES	DT40 TDP1 CPT	IL-1B inflam inh	HT1080 IDH1KD tx	uPA surface inh	DT40 TDP1 no CPT	HT1080NT lethal
CCOC(=O)[C@]12Cc3cc(C)ccc3[C@H]1N(CCC(=O)OC)C(=O)c1ccccc12	23µM	-113	13µM	x	16µM	16µM
O=[N+]([O-])c1ccc(N(CCO)CCO)c2c1no[n+]2[O-]	0.092µM	-103	5.8µM	x	0.16µM	8.2µM
CC(=O)c1ccc(OCC(=O)N2CCCC(N3CCN(c4ccccc4C)CC3)C2)cc1 (stereo not given)	u	n	n	n	u	n
O=P(Oc1ccccc1)(Oc1ccccc1)N1CCN(c2ccc(F)cc2)CC1	u	n	u	n	u	u
Cc1c(C(=O)OCC(C)C)[nH]c2c1C(=O)CC(c1ccco1)C2 (stereo not given)	0.82µM	n	1.2µM	u	0.82µM	1.5µM
Cc1cccc(C)c1-n1nnnc1C(c1cccs1)N1CCC(n2c(=O)[nH]c3ccccc32)CC1 (stereo not given)	u	n	u	x	20.6µM	n
O=C(COc1ccc(Cl)cc1)N(c1ccc(Cl)cc1)C1CN2CCC1CC2 (stereo not given)	u	-95	15µM	n	16µM	16µM
CSCCC(c1nnnn1-c1c(C)cccc1C)N1CCC2(CC1)C(=O)NCN2c1ccccc1 (stereo not given)	23µM	u	u	x	u	u
O=C1NC(c2cc3ccccc3nc2Cl)Nc2ccccc21 (stereo not given)	n	n	n	n	u	n
COC(=O)C1=C(c2ccc(Cl)c(C(F)(F)F)c2)C[C@@H]2CC[C@H]1N2C(=O)NC1CCCCC1	13µM	-52.4	u	u	20.6µM	n
CCN1CCN(Cc2ccc(NC(=O)c3ccc(C)c(NC(=O)C(=O)c4c[nH]c5ccccc45)c3)cc2C(F)(F)F)CC1	2.6µM	-106	15µM	u	2.6µM	16µM
